About 83,000 compounds went through this panel and 20% of them were active in at least one assay; those are over-represented in the sample as a whole.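 The test compound was applied at a single concentration to cells in 96-well plates for 48 hours, and percent growth was recorded.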 Values without a mark were called inactive. The source made the active and inactive calls. Rule for the calls: active = growth percent below 10; inactive = the rest.
Assays:
Assay in all cases: NCI-60 one-dose screen, 48 h (100 = growth as untreated, 0 = no growth, -100 = all killed)
[1] = system: NCI-H522 lung; conditions: 10 µM unless noted
[2] = system: COLO 205 colon; conditions: 10 µM
[3] = system: M14 melanoma; conditions: 10 µM unless noted
[4] = system: EKVX NSCLC; conditions: 10 µM unless noted
[5] = system: TK-10 renal; conditions: 10 µM unless noted
[6] = system: CCRF-CEM leukemia; conditions: 10 µM unless noted
[7] = system: RPMI-8226 leukemia; conditions: 10 µM unless noted
[8] = system: SK-OV-3 ovarian; conditions: 10 µM unless noted
[9] = system: IGROV1 ovarian; conditions: 10 µM
[10] = system: HS 578T breast; conditions: 10 µM unless noted
[11] = system: NCI/ADR-RES ovarian; conditions: 10 µM unless noted
[12] = system: A549/ATCC NSCLC; conditions: 10 µM unless noted
[13] = system: SK-MEL-2 melanoma; conditions: 10 µM unless noted
[14] = system: ACHN renal; conditions: 10 µM unless noted
[15] = system: SR leukemia; conditions: 10 µM
[16] = system: OVCAR-5 ovarian; conditions: 10 µM unless noted
[17] = system: OVCAR-4 ovarian; conditions: 10 µM unless noted
[18] = system: HCT-116 colon; conditions: 10 µM unless noted

Question: `CC[C@@H](C)/C=C(C)/C=C/C(=O)c1c(O)c(-c2ccc(O)cc2)cn(O)c1=O` was tested. Which growth [1] did it give?
Answer: 21.9%

Question: And the growth [2]?
Answer: 85.2%

Question: And the growth [3]?
Answer: -1.25% (active)

Question: And the growth [4]?
Answer: -0.798% (active)

Question: And the growth [5]?
Answer: 11.6%

Question: And the growth [6]?
Answer: 9.47% (active)

Question: And the growth [7]?
Answer: 22.5%

Question: What about the growth [8] of the same molecule?
Answer: 17.8%

Question: And the growth [9]?
Answer: 5.54% (active)

Question: And the growth [10]?
Answer: 48%

Question: What about the growth [11] of the same molecule?
Answer: 1.53% (active)

Question: What does the source list for `CC(C)[C@]12O[C@H]1[C@@H]1O[C@]13[C@]1(O[C@H]1C[C@H]1C4=C(CC[C@@]13C)C(=O)OC4)[C@@H]2OC(=O)OC(C)(C)C`?
Answer: growth [1]: -34.3% (active); growth [12]: 16.7%; growth [3]: -75.7% (active); growth [13]: -55.3% (active); growth [4]: -22.4% (active); growth [5]: 5.21% (active); growth [14]: 9.88% (active); growth [6]: 13.4%; growth [15]: 3.66% (active); growth [7]: 20.6%; growth [16]: 24.4%; growth [17]: 29.3%; growth [8]: 43.6%; growth [9]: -5.58% (active); growth [10]: -6.44% (active); growth [11]: -2.52% (active); growth [18]: 4.76% (active)

Question: Which growth [1] does the source give for `CC(C)C1c2ccc(O)cc2Oc2nc(N)c(C#N)c(N)c21` (stereo not given) here?
Answer: 86.4%

Question: And the growth [2]?
Answer: 109%

Question: And the growth [3]?
Answer: 129%

Question: And the growth [13]?
Answer: 109%

Question: And the growth [14]?
Answer: 92.5%

Question: And the growth [6]?
Answer: 94.8%

Question: And the growth [15]?
Answer: 97.1%

Question: And the growth [7]?
Answer: 89.4%

Question: And the growth [16]?
Answer: 104%

Question: What about the growth [8] of the same molecule?
Answer: 116%

Question: And the growth [9]?
Answer: 111%

Question: What about the growth [10] of the same molecule?
Answer: 91.4%

Question: And the growth [11]?
Answer: 102%

Question: And the growth [18]?
Answer: 103%

Question: For `O=C(NCc1ccc([N+](=O)[O-])cc1)Nc1ccc(S(=O)(=O)F)cc1`, which growth [2] is on record?
Answer: 107%

Question: What about the growth [3] of the same molecule?
Answer: 93.5%

Question: What about the growth [13] of the same molecule?
Answer: 105%

Question: And the growth [14]?
Answer: 90.1%

Question: What about the growth [6] of the same molecule?
Answer: 81.4%

Question: What about the growth [15] of the same molecule?
Answer: 79.1%

Question: What about the growth [7] of the same molecule?
Answer: 68.9%

Question: And the growth [16]?
Answer: 83.9%

Question: And the growth [17]?
Answer: 83.4%

Question: What about the growth [9] of the same molecule?
Answer: 94.8%

Question: What about the growth [11] of the same molecule?
Answer: 78.3%

Question: What about the growth [18] of the same molecule?
Answer: 82.2%

Question: How did the growth [12] turn out when `CC(=O)[O][Hg][c]1nc2c(c(=O)n(C)c(=O)n2C)n1C` was run?
Answer: 102%

Question: And the growth [2]?
Answer: 113%

Question: What about the growth [3] of the same molecule?
Answer: 101%

Question: What about the growth [5] of the same molecule?
Answer: 110%

Question: And the growth [14]?
Answer: 112%

Question: What about the growth [15] of the same molecule?
Answer: 41.3%

Question: And the growth [7]?
Answer: 102%

Question: And the growth [16]?
Answer: 117%

Question: And the growth [17]?
Answer: 95.1%

Question: What about the growth [8] of the same molecule?
Answer: 115%

Question: What about the growth [9] of the same molecule?
Answer: 81%

Question: And the growth [10]?
Answer: 105%

Question: What about the growth [11] of the same molecule?
Answer: 114%

Question: What about the growth [18] of the same molecule?
Answer: 99.9%

Question: How did the growth [1] turn out when `C[C@]12CC[C@@H]3c4ccc(OC(=O)Cc5ccc(N(CCCl)CCCl)cc5)cc4CC[C@H]3[C@@H]1CC[C@@H]2OC(=O)Cc1ccc(N(CCCl)CCCl)cc1` was run?
Answer: 134%

Question: And the growth [2]?
Answer: 104%

Question: What about the growth [3] of the same molecule?
Answer: 107%

Question: And the growth [13]?
Answer: -3.92% (active)

Question: And the growth [4]?
Answer: 110%

Question: And the growth [5]?
Answer: 120%

Question: And the growth [14]?
Answer: 109%

Question: And the growth [6]?
Answer: 136%

Question: What about the growth [15] of the same molecule?
Answer: 106%

Question: What about the growth [7] of the same molecule?
Answer: 123%

Question: What about the growth [16] of the same molecule?
Answer: 105%

Question: What about the growth [17] of the same molecule?
Answer: 111%

Question: What about the growth [8] of the same molecule?
Answer: 126%

Question: What about the growth [10] of the same molecule?
Answer: 120%

Question: And the growth [11]?
Answer: 55.9%

Question: And the growth [18]?
Answer: 104%

Question: With `NC(=O)NC(=O)CI` as the molecule, how does the growth [12] read?
Answer: 98.6%

Question: And the growth [2]?
Answer: -62.4% (active)

Question: What about the growth [3] of the same molecule?
Answer: 88.7%

Question: And the growth [13]?
Answer: 92.1%

Question: What about the growth [14] of the same molecule?
Answer: 84.7%

Question: And the growth [15]?
Answer: 25.9%

Question: What about the growth [7] of the same molecule?
Answer: 91.3%

Question: And the growth [16]?
Answer: 114%

Question: And the growth [17]?
Answer: 94.4%

Question: And the growth [8]?
Answer: 111%

Question: And the growth [9]?
Answer: 69.5%

Question: And the growth [10]?
Answer: 94.3%

Question: What about the growth [11] of the same molecule?
Answer: 99.4%

Question: What does the source list for `CC1(C)N=C(N)N=C(N)N1c1ccc(CNC(=O)Nc2ccc(S(=O)(=O)F)c(Cl)c2)c(Cl)c1`?
Answer: growth [12]: 10%; growth [2]: 37.1%; growth [3]: 29.4%; growth [13]: 49.7%; growth [5]: 22.6%; growth [14]: 52.9%; growth [6]: 17.5%; growth [15]: 34.6%; growth [7]: 27.6%; growth [16]: 26.4%; growth [17]: 68.8%; growth [8]: 42.9%; growth [11]: 103%; growth [18]: 10.1%

Question: With `O=C1C=CC(=O)C2C1C1(Cl)C(Cl)=C(Cl)C2(Cl)C1(Cl)Cl` (stereo not given) as the molecule, how does the growth [12] read?
Answer: 60.6%

Question: What about the growth [3] of the same molecule?
Answer: 44.4%

Question: And the growth [13]?
Answer: 37%

Question: And the growth [4]?
Answer: 41.3%

Question: What about the growth [5] of the same molecule?
Answer: 71.5%

Question: What about the growth [14] of the same molecule?
Answer: 50.8%

Question: What about the growth [6] of the same molecule?
Answer: 60.4%

Question: What about the growth [15] of the same molecule?
Answer: 36.5%

Question: And the growth [7]?
Answer: 67.9%

Question: What about the growth [16] of the same molecule?
Answer: 78.3%

Question: What about the growth [17] of the same molecule?
Answer: 58.1%

Question: And the growth [8]?
Answer: 71%

Question: What about the growth [9] of the same molecule?
Answer: 56.4%

Question: And the growth [10]?
Answer: 58.2%

Question: What about the growth [11] of the same molecule?
Answer: 47.3%

Question: What about the growth [18] of the same molecule?
Answer: 36.3%

Question: With `C=CC(=O)NC(O)C(Cl)(Cl)Cl` (stereo not given) as the molecule, how does the growth [2] read?
Answer: 111%

Question: And the growth [3]?
Answer: 98.2%

Question: What about the growth [13] of the same molecule?
Answer: 84.3%

Question: And the growth [5]?
Answer: 95.9%

Question: And the growth [14]?
Answer: 99.6%

Question: And the growth [15]?
Answer: 90.8%

Question: And the growth [7]?
Answer: 102%

Question: And the growth [16]?
Answer: 107%

Question: And the growth [17]?
Answer: 122%

Question: And the growth [9]?
Answer: 98.1%

Question: And the growth [10]?
Answer: 120%

Question: And the growth [11]?
Answer: 106%

Question: What about the growth [18] of the same molecule?
Answer: 101%
